In all, about 110,000 compounds were measured (“z-score”: median about -0.1, highest 2% from about 2 on). The sample as a whole holds a higher share of the highest values than the screen did. Active and inactive are the calls of the source.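 The calls were made as follows: active = z-score in the third read window above 3 or below -3; inactive = the rest.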
What follows are molecules tested against Metabotropic glutamate receptor 8 (Rattus norvegicus) (UniProt P70579) (assay: mGluR8 Gi/Go-coupled signaling modulation – cell-based, rat, thallium flux, HTS, primary screen (AID 488969)). Conditions: HEK293 rat mGluR8, GIRK (G protein-gated inwardly rectifying potassium channel) thallium flux, FluoZin2; at 10 µM; stronger effect = higher value; submaximal glutamate (EC20) added with thallium.
Chain of Metabotropic glutamate receptor 8 (Rattus norvegicus) (P70579 whole entry, looked up): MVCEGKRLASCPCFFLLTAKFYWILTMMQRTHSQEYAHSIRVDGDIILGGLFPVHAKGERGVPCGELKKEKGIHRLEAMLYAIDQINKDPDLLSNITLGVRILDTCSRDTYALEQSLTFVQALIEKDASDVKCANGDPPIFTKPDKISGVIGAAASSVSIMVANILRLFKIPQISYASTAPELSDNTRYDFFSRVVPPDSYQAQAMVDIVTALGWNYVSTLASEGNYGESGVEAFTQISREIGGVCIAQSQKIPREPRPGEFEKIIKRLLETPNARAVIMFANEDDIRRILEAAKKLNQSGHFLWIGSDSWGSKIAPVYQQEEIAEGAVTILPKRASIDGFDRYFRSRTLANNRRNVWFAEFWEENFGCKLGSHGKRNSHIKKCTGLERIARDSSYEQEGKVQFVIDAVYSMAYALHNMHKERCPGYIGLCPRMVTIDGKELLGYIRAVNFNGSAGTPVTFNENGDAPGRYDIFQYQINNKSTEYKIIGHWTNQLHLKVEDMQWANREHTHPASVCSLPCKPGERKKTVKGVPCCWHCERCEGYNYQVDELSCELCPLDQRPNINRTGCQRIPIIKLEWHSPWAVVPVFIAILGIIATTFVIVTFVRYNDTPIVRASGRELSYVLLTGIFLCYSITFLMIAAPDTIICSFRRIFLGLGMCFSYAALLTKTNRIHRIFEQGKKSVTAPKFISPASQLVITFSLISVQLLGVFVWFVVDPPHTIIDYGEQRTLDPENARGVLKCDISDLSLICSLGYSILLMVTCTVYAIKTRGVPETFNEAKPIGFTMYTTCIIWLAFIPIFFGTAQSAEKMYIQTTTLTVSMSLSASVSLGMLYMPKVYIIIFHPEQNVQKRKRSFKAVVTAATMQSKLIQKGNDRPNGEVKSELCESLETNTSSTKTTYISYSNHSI

Compared with CC(C)(C)c1ccc(OCc2ccc(C(=O)N/N=C3\CC4CC=CC34)cc2)cc1 (stereo unspecified), Cc1ccc(C(=O)CSc2nnc(COc3ccc(C#N)cc3)n2-c2ccccc2)cc1 is higher in z-score: -0.0236 for the first, 0.655 for the second.

First: O=C1NC(=O)C(=C2CCCCCC2)S1
Second: O=C1NC(=S)SC1=C1CCCC1
The z-score of the first is lower: 0.367 for the first, 1.36 for the second.

First: Cc1cc(C(=O)NCc2ccccc2F)cs1
Second: Cc1cc(NC(=O)C(C)C)ncc1NC(=O)Cc1ccccc1
The z-score of the first is lower: -0.288 for the first, 1.07 for the second.

First: CCSC1=N/C(=C\c2ccc(OC)cc2)C(=O)N1
Second: CCOC(=O)c1ccc(Oc2nc(NC)nc(OC)n2)cc1
The z-score of the first is higher: -0.286 for the first, -0.524 for the second.

First: S=c1[nH]nc(-c2ccc3ccccc3n2)o1
Second: S=c1[nH]nc(-c2ccc3ccccc3n2)n1-c1ccccc1
The z-score of the first is lower: -0.153 for the first, 0.119 for the second.

Compared with S=c1[nH]nc(-c2ccc3ccccc3n2)n1-c1ccc(Cl)cc1, S=c1[nH]nc(-c2ccc3ccccc3n2)n1-c1ccccc1Cl is lower in z-score: 0.934 for the first, 0.0824 for the second.

Going from S=c1[nH]nc(-c2ccc3ccccc3n2)n1-c1ccc2ncccc2c1 to S=c1[nH]nc(-c2ccc3ccccc3n2)n1-c1cc(Cl)cc(Cl)c1, the z-score rises from -0.148 to 2.18.

Going from S=c1[nH]nc(-c2ccc3ccccc3n2)n1Cc1ccccc1 to COc1ccccc1-n1c(CNC(=O)COc2ccccc2)n[nH]c1=S, the z-score rises from 0.834 to 2.71.

Going from Oc1csc(Cc2nc(-c3ccc4ccccc4c3)cs2)n1 to Cc1ccc(-c2cn(-c3ccccc3)c(SCC(N)=O)n2)cc1C, the z-score falls from -0.78 to -1.06.

Going from Cc1ccc(NC(=O)C2CCCN(S(=O)(=O)c3cnc[nH]3)C2)cc1F (stereo unspecified) to COC(=O)COc1ccc(S(=O)(=O)N2CCc3ccccc3C2)cc1, the z-score falls from -0.00916 to -0.687.

Going from Clc1ccc(-c2cc(CSc3cccc(Cl)c3)on2)cc1 to Cc1ccc(C)c(-n2cc(-c3ccc(Cl)cc3)nc2SCC(=O)NC2CCS(=O)(=O)C2)c1 (stereo unspecified), the z-score falls from -0.234 to -0.524.

Going from CCOC(=O)c1cc(NC(=O)COc2ccc([N+](=O)[O-])cc2)cc(C(=O)OCC)c1 to N#Cc1ccccc1NC(=O)COC(=O)CSc1nc2ccccc2o1, the z-score falls from -0.0752 to -2.27.

Compared with Cc1[nH]c(=O)[nH]c(=O)c1/C=C/C(=O)OCC(C)C, CCN(CC)S(=O)(=O)c1ccc(C(=O)NCc2n[nH]c(=S)n2-c2ccccc2OC)cc1 is lower in z-score: 0.104 for the first, -0.0139 for the second.

First: NCCCCCc1nnc(SCc2ccc(Cl)c(Cl)c2)o1
Second: NCCCCCc1nnc(SCc2ccc(Cl)cc2Cl)o1
The z-score of the first is lower: 0.93 for the first, 2.74 for the second.

Compared with NCCCCCc1nnc(SCc2ccccc2Cl)o1, CCCCSc1nc2ccccc2n1CC(=O)O is lower in z-score: 1.74 for the first, -0.412 for the second.

First: O=C(CSc1nnc(-c2ccc(Br)cc2)n1CCc1ccccc1)NC1CCS(=O)(=O)C1 (stereo unspecified)
Second: O=C(CSc1nc2ccccc2n1CCc1ccccc1)NC1CCS(=O)(=O)C1 (stereo unspecified)
The z-score of the first is lower: -0.076 for the first, 2.39 for the second.

Compared with O=C(Cn1c(SCc2ccccc2)nc2ccccc21)N1CCOCC1, O=C(CSc1nc2ccccc2n1CCc1ccccc1)N1CCOCC1 is higher in z-score: -0.096 for the first, 2.47 for the second.

Going from CCN(C(=O)CSc1nc2cc(C(F)(F)F)ccc2n1Cc1ccccc1)C1CCS(=O)(=O)C1 (stereo unspecified) to O=C(CSc1nc2cc(C(F)(F)F)ccc2n1Cc1ccccc1)NC1CCS(=O)(=O)C1 (stereo unspecified), the z-score rises from -0.724 to -0.137.

Compared with CN(C(=O)CSc1nc2ccccc2n1CCc1ccccc1)C1CCS(=O)(=O)C1 (stereo unspecified), O=C(CSc1nc2ccccc2n1CC(=O)N1CCOCC1)N1CCCC1 is higher in z-score: 0.483 for the first, 0.588 for the second.

Going from CCOC(=O)/C(=N\Nc1ccc(OC)cc1)c1csc(Nc2ccccc2)n1 to CC(=O)Cc1nsc(NC(=O)c2cn(-c3ccccc3)nc2-c2ccc(Br)cc2)n1, the z-score falls from 0.551 to 0.229.

First: COC(=O)CCc1c(C)c(C#N)c2nc3ccccc3n2c1N1CCCC1
Second: O=c1/c(=C/c2ccccn2)sc2nc3ccccc3n12
The z-score of the first is lower: -0.478 for the first, 0.539 for the second.

First: Cc1cc(-n2ccc(=O)[nH]c2=O)nc(-c2ccccc2)n1
Second: O=c1/c(=C\c2cccnc2)sc2nc3ccccc3n12
The z-score of the first is lower: -0.208 for the first, -0.0361 for the second.

Compared with S=C1NCCc2ccc(Cl)cc2C1c1ccccc1 (stereo unspecified), O=C(c1ccccc1F)N1CCN=C1SCc1cccnc1 is higher in z-score: -0.00171 for the first, 0.643 for the second.

Going from Cc1c(C(C)(C)C)c(C=S)n2ccccc12 to CC(C)(C)c1ccc2c(c1)C(=O)c1ccccc1C2=O, the z-score rises from -0.503 to -0.283.

First: CN(C)c1ccc(C2NCC(CCl)O2)cc1 (stereo unspecified)
Second: COc1ccc(CCN2C(=O)C(Oc3ccccc3C)C2c2ccc3c(c2)OCO3)cc1 (stereo unspecified)
The z-score of the first is higher: -0.159 for the first, -0.223 for the second.

First: COc1cc(OC)cc(C(=O)NCc2n[nH]c(=S)n2-c2ccccc2OC)c1
Second: COc1ccc([C@@H]2Sc3cc(OC)ccc3N(CCN(C(C)C)C(C)C)C(=O)[C@H]2OC(C)=O)cc1
The z-score of the first is lower: -0.981 for the first, 2.62 for the second.

Compared with CSc1ccc(N2CCN(CCCNC(=O)Nc3ccccc3F)CC2)cc1, Cc1ccccc1C(=O)N1CCN(c2ccc([N+](=O)[O-])c(NCc3cccnc3)c2)CC1 is lower in z-score: 0.699 for the first, -0.418 for the second.

Compared with Fc1ccc(CCNC(=S)Nc2ccc(F)cc2)cc1, COc1ccc(CCN2C(=O)C(Oc3ccccc3)C2c2ccc3c(c2)OCO3)cc1 (stereo unspecified) is lower in z-score: 0.103 for the first, -0.146 for the second.

First: Cc1nc2oc3c(NCc4ccccc4)ncnc3c2c2c1COC(C)(C)C2
Second: CCOc1ccc(C2=NNC(c3cccs3)=Nc3ccc(OCC)cc32)cc1
The z-score of the first is lower: -0.383 for the first, -0.166 for the second.

Going from CCCOc1ccc(C2=NNC(c3cccs3)=Nc3ccc(OC)cc32)cc1 to Cc1ccc(OCc2n[nH]c(=S)n2C2CCCCC2)cc1, the z-score falls from -0.471 to -1.04.

Going from CCCn1c2c(c(O)c(C(=O)NCCCN(CC)CC)c1=O)CCCC2 to Cc1cc(C(=O)N/N=C2\CCCC(C)C2)n[nH]1 (stereo unspecified), the z-score falls from 0.585 to -0.208.

Molecule S=c1[nH]nc(COc2ccc(Cl)cc2)n1C1CCCCC1 has a z-score of 1.31.

In the case of O=C1NC(=S)SC1=C1CCCCCC1, the z-score is reported as 17.1 (active).
In the case of CC(c1ccc(F)cc1)n1c(-c2ccc3ccccc3n2)n[nH]c1=S (stereo unspecified), the z-score is reported as 6.84 (active).
In the case of CC(c1ccc(Cl)cc1)n1c(-c2ccc3ccccc3n2)n[nH]c1=S (stereo unspecified), the z-score is reported as 7.23 (active).
With Cc1ccc(-c2cn(-c3ccccc3)c(SCC(=O)NC3CCS(=O)(=O)C3)n2)cc1C (stereo unspecified) the z-score was 3.44 (active).
With CCN(C(=O)CSc1nc2ccccc2n1CCc1ccccc1)C1CCS(=O)(=O)C1 (stereo unspecified) the z-score was 3.88 (active).
Cc1cc(/C=c2/sc3nc4ccccc4n3c2=O)c(C)n1-c1ccccn1 was tested, and the z-score was 6.08 (active).
In the case of CCOc1ccc(C2=NNC(c3cccs3)=Nc3ccc(OC)cc32)cc1, the z-score is reported as 3.11 (active).
With Cc1cc(Cl)ccc1OCc1n[nH]c(=S)n1C1CCCCC1 the z-score was 7.67 (active).
